# High-throughput results: PubChem, several laboratories
# Rows were chosen to be rich in hits. Some 5.1% of all compounds tested hit in one or more screens of this group.
# CRFR2-BP antag: antagonists of CRF-BP/CRF-R2 complex, primary screen, cell-based, HEK293, calcium dye fluorescence, uHTS. inhibition, % at 11.8 µM. CRF-induced calcium fluorescence. AID 588475, 2011. 350,000 tested, 0.59% active;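 active = inhibition of the ligand-induced calcium signal above about 50% at the single tested concentration, limit read from the data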
# TMEM16A act: TMEM16A chloride channel activators or potentiators, primary screen, cell-based, HTS; Anoctamin-1 (Mus musculus), Q8BHY3; HEK293 TMEM16A/YFP-H148Q/I152L, iodide quench fluorescence; active compounds read low; B-score at 10 µM; AID 623877, 2012; 340,000 tested, 0.3% active;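 active = fluorescence-ratio B-score plate-corrected deviation score at least 3 library SD below zero, with starting fluorescence score within 5 deviations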;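 also: channel opened by trigger with iodide after compound preincubation; score built on the fluorescence ratio of max minus min over baseline; more negative score means more quench and so TMEM16A activation or potentiation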
# TMEM16A inh: TMEM16A chloride channel inhibitors, primary screen, cell-based, HTS. HEK293 TMEM16A/YFP iodide influx fluorescence, ionomycin. normalized B-score (activity score, 25-100; higher = stronger inhibition) at 10 µM. 310,000 tested, 1.2% active;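 active = ratio plate-corrected score three or more library SD toward inhibition, starting fluorescence score within five deviations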;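 also: score derived from kinetic fluorescence span divided by baseline fluorescence per well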
# GRIN3A LBD mod: binders of NR3A ligand-binding domain, primary screen, biophysical, differential scanning fluorimetry, uHTS; Glutamate receptor ionotropic, NMDA 3A (GRIN3A) ligand-binding domain; 340,000 tested, 2.5% active; AID 1259313, 2017; NR3A LBD differential scanning fluorimetry, Tm shift; 0% = protein alone, 100% = glycine-bound protein; Tm shift relative to glycine control, % at 25 µM;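 active = melting temperature shift of at least 10% of the positive control shift, at one fixed dose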
# MPTP inh: mitochondrial permeability transition pore inhibitors, primary screen, biochemical, isolated mouse mitochondria, absorbance; Ca2+ swelling absorbance, 30 min; inhibition, % at 10 µM; 360,000 tested, 1.4% active; AID 602449, 2012;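 active = inhibition of 50% or more, scaled per plate between neutral and stimulator controls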;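 also: 0% = DMSO wells given calcium and 100% = 1 mM EGTA wells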
# CRFR2-BP ag: agonists of CRF-BP/CRF-R2 complex, primary screen, cell-based, HEK293, calcium dye fluorescence, uHTS | CRF-binding protein / CRF receptor 2 complex (human) | calcium dye fluorescence (FLIPR); percent of saturating CRF peptide response | activation, % at 13.2 µM | 350,000 tested, 0.46% active;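 active = activation of at least 50%, plus an integration ratio under a set limit after plate pattern correction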;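 also: plate controls were neutral control wells without compound for no effect and CRF at EC100 for full effect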
# TMEM16A reconf: TMEM16A chloride channel inhibitors, confirmation, cell-based, re-confirmation. shares compounds with TMEM16A inh. HEK293 TMEM16A/YFP-H148Q, iodide quench fluorescence; ionomycin added to raise cell calcium. 2,300 tested, 39% active. inhibition, % at 10 µM;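 active = mean duplicate percent inhibition, scaled so buffer wells are 0 and the reference blocker 100, over three buffer SD above buffer mean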
# TMEM16A Ca cntr: calcium mobilization in TMEM16A/YFP HEK293 cells, confirmation, counter-screen for TMEM16A inhibitor project. shares compounds with TMEM16A inh. Fluo4 calcium mobilization. calcium response (% of ionomycin), % at 10 µM. 2,300 tested, 2% active;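 active = duplicate-averaged calcium signal over 20% of the ionomycin maximum, relative to buffer baseline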;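 also: each well's signal is peak minus trough fluorescence divided by its pre-addition baseline; 0% = buffer wells and 100% = ionomycin wells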
# Parental YFP cnt: iodide YFP quench changes in parental YFP-HEK293, counter-screen for TMEM16A inhibitor project, cell-based. shares compounds with TMEM16A inh. ionomycin. YFP ratio F(max-min)/F0 at 10 µM. 2,300 tested, under 10 active;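 active = yellow fluorescent protein signal ratio exceeding the buffer control mean by over 5 SD of those controls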;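 also: ratio is mean of duplicate wells from kinetic YFP trace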
# ClC-1 rat inh: ClC-1 chloride channel inhibition, selectivity assay for TMEM16A inhibitor project, cell-based, voltage-dependent ClC-1 | CHO ClC-1-YFP, iodide influx fluorescence quench; iodide control reads 0, buffer control 100 | 2,300 tested, under 10 active | ratio percent, % at 10 µM | shares compounds with TMEM16A inh | AID 652236, 2013;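 active = duplicate-mean ratio percent above the mean of iodide-only control wells, which defines zero, plus 5 of their SD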;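 also: higher percent means stronger block of ClC-1 iodide influx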
# Target sequence (P35524 whole entry, looked up): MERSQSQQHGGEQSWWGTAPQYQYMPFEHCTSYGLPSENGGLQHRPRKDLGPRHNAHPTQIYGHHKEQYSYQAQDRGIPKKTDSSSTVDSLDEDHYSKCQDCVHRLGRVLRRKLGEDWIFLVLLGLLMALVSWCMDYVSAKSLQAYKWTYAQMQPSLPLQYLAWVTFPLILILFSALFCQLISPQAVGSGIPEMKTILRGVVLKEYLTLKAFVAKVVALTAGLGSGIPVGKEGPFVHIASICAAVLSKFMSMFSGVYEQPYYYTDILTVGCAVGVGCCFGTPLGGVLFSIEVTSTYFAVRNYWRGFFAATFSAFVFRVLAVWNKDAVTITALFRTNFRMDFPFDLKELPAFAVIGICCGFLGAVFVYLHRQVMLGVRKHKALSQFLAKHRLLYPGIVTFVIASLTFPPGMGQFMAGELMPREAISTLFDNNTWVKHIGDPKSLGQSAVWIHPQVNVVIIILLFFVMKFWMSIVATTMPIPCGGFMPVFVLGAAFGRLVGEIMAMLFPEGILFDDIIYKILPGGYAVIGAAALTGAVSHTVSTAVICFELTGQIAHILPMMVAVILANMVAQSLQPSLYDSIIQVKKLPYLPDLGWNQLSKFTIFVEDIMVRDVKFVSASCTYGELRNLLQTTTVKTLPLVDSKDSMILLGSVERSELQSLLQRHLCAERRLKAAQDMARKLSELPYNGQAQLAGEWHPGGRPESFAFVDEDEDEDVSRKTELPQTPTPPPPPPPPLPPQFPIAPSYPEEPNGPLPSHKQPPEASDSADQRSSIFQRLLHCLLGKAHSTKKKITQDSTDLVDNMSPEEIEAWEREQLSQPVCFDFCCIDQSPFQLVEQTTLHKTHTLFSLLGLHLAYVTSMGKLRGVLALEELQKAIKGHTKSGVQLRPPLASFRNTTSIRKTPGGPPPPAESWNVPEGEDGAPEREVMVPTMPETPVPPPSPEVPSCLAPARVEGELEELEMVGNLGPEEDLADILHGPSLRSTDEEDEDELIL
# * marks the source's active call; other numbers are inactive results; i = inactive; x = no result given.
SMILES,CRFR2-BP antag,TMEM16A act,TMEM16A inh,GRIN3A LBD mod,MPTP inh,CRFR2-BP ag,TMEM16A reconf,TMEM16A Ca cntr,Parental YFP cnt,ClC-1 rat inh
COc1ccc(NS(=O)(=O)c2ccc3oc(SC(C)C(N)=O)nc3c2)cc1 (configuration not stated),-51.7,i,25*,0.1,3.8,0.6,i,i,-0.905,-13.5
CCC(C(=O)N1CCN(C(=O)c2ccco2)CC1)c1ccccc1 (configuration not stated),9.0,i,100*,-0.2,-0.8,-0.2,i,i,-0.969,-22.5
CC1CC(C)CN(CCCNC(=O)c2cc3c(=O)[nH]c4ccccc4c3n2C)C1 (configuration not stated),0.4,i,i,0.5,0.5,0.9,x,x,x,x
CCCCN(Cc1cc2cc(OC)ccc2[nH]c1=O)S(=O)(=O)c1ccc(C)cc1,1.8,i,25*,-27.1,2.7,1.3,29.0%*,i,-0.637,-18.0
Cc1ccc(Nc2nc(COC(=O)C3CC3)cs2)cc1,-18.3,i,100*,-12.8,0.9,-2.2,21.0%*,i,-0.835,-7.5
O=c1[nH]c2ccccc2n1CCCSCCCn1c(=O)[nH]c2ccccc21,-13.2,i,100*,-0.3,21.4,-0.7,38.5%*,i,-0.934,-7.5
COc1ccc(NC(=S)Nc2ccc3nc(C)c(C)nc3c2)cc1,34.5,i,i,-4.9,2.6,4.1,x,x,x,x
CCN(CC)S(=O)(=O)c1cccc(NC(=O)COC(=O)c2cccs2)c1,4.6,i,25*,-1.6,0.1,-0.6,i,i,-0.953,-6.5
CC(CN1CCN(C/C=C/c2ccccc2)CC1)c1ccccc1 (configuration not stated),12.9,i,i,-1.7,0.5,-1.9,x,x,x,x
COc1ccc(C(=O)NC(=S)Nc2cccc(S(=O)(=O)N3CCOCC3)c2)cc1,-5.4,i,25*,0.0,-0.2,7.3,i,i,-0.965,-7.5
CCCc1[nH]nc2c1C1(CCOC1C)C(C#N)=C(N)O2 (configuration not stated),-1.4,i,25*,3.0,-1.4,-1.3,i,i,-1.13,-11.5
Cc1cc(NC(=O)NC(=O)c2ccccc2NC(=O)C(C)N)ccc1Oc1ncc(Br)cn1 (configuration not stated),-44.5,i,x,7.8,-1.8,2.9,x,x,x,x
CCN(CC)S(=O)(=O)c1ccc(Cl)c(C(=O)NNC(=O)c2csc(N3CCOCC3)n2)c1,-6.9,i,x,-1.2,-0.2,1.1,x,x,x,x
O=C(c1ccccc1)c1cccc[n+]1[O-],14.0,i,i,0.1,0.0,-2.4,x,x,x,x
N#Cc1c(-c2ccccc2)nc(SCc2cccc(Cl)c2)[nH]c1=O,55.7*,i,100*,-7.0,6.7,4.8,83.0%*,i,-0.993,-19.0
CCN(CC)S(=O)(=O)c1cc(-c2nnc(-c3ccc(Br)cc3)o2)ccc1Cl,-1.3,i,25*,-0.4,3.1,0.5,i,i,-0.861,-12.5
CC1(C(=O)O)CCCN1C(=O)c1ccccc1OC(F)(F)F (configuration not stated),x,x,x,x,-2.2,x,x,x,x,x
COc1cccc(-c2cc(C(=O)Nc3cc(C)on3)no2)c1,-33.4,i,i,-3.1,0.5,13.6,i,i,-1.05,-7.0
Cc1[nH]c(=O)nc(SCc2cccc(Cl)c2)c1C#N,14.6,i,i,-4.0,0.9,-1.1,x,x,x,x
Cc1cccc(-n2ncc3c(NCc4cccnc4)ncnc32)c1,-0.1,i,i,0.1,-0.2,-0.2,x,x,x,x
O=C(Nc1ccc(Cl)cc1Cl)c1ccc2c(=O)n3c(nc2c1)CCC3,4.1,i,i,-0.6,-2.0,29.4,x,x,x,x
COc1ccc(CN(C)C(=O)c2ccc(COc3ccccc3)cc2)c(OC)c1,16.1,i,25*,-0.3,0.6,0.1,i,i,-1.13,-5.0
CC(C)(C)c1ccc(-c2noc(CCC(=O)Nc3cccnc3)n2)cc1,-36.3,i,100*,-7.3,4.5,0.1,18.0%*,i,-0.923,-6.0
Cc1ccc(NC(=O)C2=CCN(S(=O)(=O)c3ccc(F)cc3)CC2)c(C)c1,10.8,i,100*,0.1,-1.4,-0.7,i,i,-0.905,-0.5
COc1cc(CNc2ncnc3c2ncn3[C@H]2CN(Cc3cccc(C(F)(F)F)c3)C[C@@H](CO)O2)cc(OC)c1OC,x,x,x,x,0.2,x,x,x,x,x
SMILES,CRFR2-BP antag,TMEM16A act,TMEM16A inh,GRIN3A LBD mod,MPTP inh,CRFR2-BP ag,TMEM16A reconf,TMEM16A Ca cntr,Parental YFP cnt,ClC-1 rat inh
COc1cc(NC(=O)c2cnc(N)o2)cc(C(=O)Nc2cccc(C(F)(F)F)c2)c1,-10.1,i,100*,5.1,-0.5,2.3,46.5%*,i,-0.869,-14.0
CCOC(=O)c1ccc(NC(=S)N2CCSC2c2ccc(Br)cc2)cc1 (configuration not stated),-99.8,-6.5*,25*,18.2*,-1.6,100.6*,81.5%*,i,-1.07,-2.0
Cc1cccc(CSc2nc3nc(C)cc(C)n3n2)c1,-1.7,i,i,2.8,1.9,5.0,x,x,x,x
COc1ccc(OCCSc2nnc(C)n2-c2ccccc2)cc1,5.2,i,100*,-1.3,2.7,-2.3,i,i,-0.938,-5.0
CCc1ccc(NC(=O)c2nc(S(=O)(=O)Cc3ccccc3)ncc2Cl)cc1,x,i,i,x,-5.4,x,x,x,x,x
COc1cc(CN(C)CC(=O)c2[nH]c(C)c(C(C)=O)c2C)ccc1OC(F)F,5.2,i,25*,1.0,34.8,0.7,17.0%*,i,-0.991,-14.0
CC(=O)c1ccc(NC(=O)COC(=O)c2c3c(nc4ccccc24)/C(=C\c2cccs2)CCC3)cc1,13.3,i,i,4.1,22.3,-1.6,x,x,x,x
